Screening data as filed in PubChem.
Rows were chosen to be rich in hits. Some 3% of all compounds tested hit in one or more screens of this group.
TRAIL sens C8 = viability loss with TRAIL in NB7+C8 cells, primary screen, TRAIL sensitizer project, cell-based, ATPlite luminescence; hit rate 1% among 360,000; inhibition (viability loss, TRAIL sensitization), % at 10 µM;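 active = compounds causing at least 50% loss of cell viability in the single-dose screen, relative to plate controls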
SENP7 block = SENP7 protease inhibitors, primary screen, biochemical, luminescence, uHTS | recombinant SENP7, Z-RLRGG-aminoluciferin luminescence, 40 min | inhibition, % at 5 µM | hit rate 1.5% among 330,000;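 active = inhibition above about 50% at the single test dose, limit read from the data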;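 note: plate controls were DMSO with enzyme for no effect and no enzyme buffer wells for full effect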
Target sequence (Q9BQF6 706-1050 limits assumed): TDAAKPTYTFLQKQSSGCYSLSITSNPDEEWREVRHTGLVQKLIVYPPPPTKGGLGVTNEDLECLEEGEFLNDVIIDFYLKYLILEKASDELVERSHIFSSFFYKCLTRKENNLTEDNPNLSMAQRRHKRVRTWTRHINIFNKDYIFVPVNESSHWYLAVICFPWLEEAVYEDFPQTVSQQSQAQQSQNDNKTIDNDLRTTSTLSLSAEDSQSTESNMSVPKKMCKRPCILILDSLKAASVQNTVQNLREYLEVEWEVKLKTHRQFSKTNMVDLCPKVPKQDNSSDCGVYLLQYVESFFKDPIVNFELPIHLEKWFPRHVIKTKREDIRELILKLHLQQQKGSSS
SENP6 inh = SENP6 protease inhibitors, primary screen, biochemical, luminescence, uHTS; inhibition, % at 10 µM; Recombinant SENP6 catalytic domain, aminoluciferin luminescence; Sentrin-specific protease 6 (Homo sapiens), Q9GZR1; hit rate 1.8% among 330,000;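 active = inhibition above about 50% at the single tested dose, limit read from the data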;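 note: plate controls were DMSO wells with enzyme for no effect and DMSO wells lacking enzyme for full effect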
SENP8 block-1 = SENP8 protease inhibitors, primary screen, biochemical, luminescence | Sentrin-specific protease 8 (Homo sapiens), Q96LD8 | purified SENP8, Z-RLRGG-aminoluciferin cleavage | inhibition, % at 10 µM | hit rate 1.2% among 330,000; in the data active = inhibition above about 50%
Target sequence (Q96LD8 whole entry, looked up): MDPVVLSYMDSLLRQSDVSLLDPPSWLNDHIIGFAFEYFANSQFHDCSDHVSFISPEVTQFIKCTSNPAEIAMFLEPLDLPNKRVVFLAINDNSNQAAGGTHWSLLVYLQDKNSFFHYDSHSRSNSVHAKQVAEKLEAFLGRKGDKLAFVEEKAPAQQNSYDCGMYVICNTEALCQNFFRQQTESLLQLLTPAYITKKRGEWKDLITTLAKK
SENP8 block-2 = human SENP8 protease inhibitors, primary screen, biochemical, fluorescence, Nedd8 protein substrate, uHTS | recombinant SENP8 | inhibition, % at 20 µM | hit rate 0.64% among 360,000 | AID 602440, 2012; in the data active = inhibition mostly above about 40%, no sharp cut-off; inactive = mostly below about 27%
PPC-1+TRAIL kill = compounds killing PPC-1 cancer cells with TRAIL present, primary screen, TRAIL potentiator project, ATPLite luminescence, uHTS; PPC-1 cells + TRAIL, ATPLite viability luminescence; AID 1443, 2008; hit rate 0.41% among 220,000; cell killing (% activity), % at 4 µM or 5 µM;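 active = cell killing above 50% in the first pass at 4 µM, then a duplicate retest at 5 µM averaging 50% or more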;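 note: plate controls were cells with TRAIL plus DMSO for no effect and medium-only wells lacking cells for full effect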
An asterisk follows results filed as active; i = inactive; x = no result given; ! = a repeat was not active.

SMILES	TRAIL sens C8	SENP7 block	SENP6 inh	SENP8 block-1	SENP8 block-2	PPC-1+TRAIL kill
Nc1nc(=S)c2ncn(C3OC(CO)C(O)C3O)c2[nH]1 (stereo not given)	56*	x	x	x	37	-22
CC1(C)N=C(N)N=C(N)N1c1ccc(Oc2ccc(Cl)cc2)c(Cl)c1	58*	-6	-8	2	14	x
Cc1cc(C)cc(NS(=O)(=O)c2ccc3[nH]cc(C(=O)NCc4ccco4)c(=O)c3c2)c1	84*	5	3	5	-101	19
Cc1ccccc1NC(=O)COC(=O)c1ccc(C)c(S(=O)(=O)N2CCCCC2)c1	-7	x	x	x	13	x
COc1ccc2oc(-c3ccc(NC(=O)c4ccc(N5CCOCC5)c([N+](=O)[O-])c4)cc3)nc2c1	50*	-1	-6	-10	18	14
CCc1ccc(S(=O)(=O)/N=C2\C=C(Nc3ccc(O)cc3)C(=O)c3ccccc32)cc1	97*	67*	89*	91*	101*	x
CCCOc1ccc(F)cc1-c1cc(C(=O)NCc2cccs2)[nH]n1	-11	x	x	x	27	x
Cn1cnc([N+](=O)[O-])c1Sc1nc(N)nc2c1ncn2C1OC(CO)C(O)C1O (stereo not given)	71*	x	x	x	14	x
O=C(Nc1ccc(Cl)cc1)Nc1ccccc1CC[N+](=O)[O-]	3	-7	-2	-9	9	19
COc1ccccc1CN1CCNC(=O)C1CC(=O)N(C)Cc1ccon1 (stereo not given)	-1	-7	3	-12	-2	20
CC1(C)OC(c2ccccc2)=C/C(=C/C=C2C(=O)c3ccccc3C2=O)O1	6	3	-15	8	59*	x
Cc1cccnc1Sc1c([N+](=O)[O-])ncn1C	-4	-8	-9	-10	14	10
Cc1ccc(C2CC2c2n[nH]c(=S)n2-c2ccc(Cl)cc2)cc1 (stereo not given)	72*	-8	3	-11	17	-6
Cc1ccccc1Cn1nnc(-c2ccc(C(=O)O)cc2)n1	1	0	-9	-9	0	17
O=C(CN1c2cccc3cccc(c23)S1(=O)=O)NCc1ccc(Cl)cc1	14	5	-2	0	i	x
Cc1ccsc1/C=N/Nc1ccc(F)cc1F	5	9	50*	56*	-2	x
O=C(O)CSCC(=O)Nc1ccc(Cl)cc1C(F)(F)F	4	10	3	7	7	14
CC[C@H]1CN2CCc3cc(OC)c(OC)cc3C2C[C@@H]1C[C@H]1NCCc2cc(OC)c(OC)cc21 (stereo not given in full)	56*	-14	11	6	6	x
Nc1nc2c(ncn2[C@@H]2O[C@H](CNC(=O)[C@H](N)Cc3ccccc3)[C@@H](O)[C@H]2O)c(=O)[nH]1	2	x	x	x	32	x
Cc1cc(C)c2nc(C)cc(N/N=C/c3ccc(O)cc3)c2c1	81*	-1	1	3	-304	x
C#CCN(C[C@@H]1[C@@H](OC(=O)NCc2ccccc2F)[C@@H](OC(=O)NCc2ccccc2F)Cn2c(=O)ccc(=O)n21)S(=O)(=O)c1ccc(C)cc1	81*	x	x	x	-8	x
CC1=C(C(=O)N2CCOCC2)CC(CC(=O)NCC2CCCCC2)C(=O)N1Cc1ccccc1 (stereo not given)	10	x	x	x	25	x
C=C(Cl)COc1ccc2c(CCCC)cc(=O)oc2c1	5	-2	-12	-10	-129	27
O=C(Nc1cccc2nsnc12)c1cccs1	16	50*!	58*!	16	-288	26
O=C(O)c1cc(-c2ccc(-c3ccc(F)cc3)o2)nc2ccccc12	59*	8	16	2	-371	x
SMILES	TRAIL sens C8	SENP7 block	SENP6 inh	SENP8 block-1	SENP8 block-2	PPC-1+TRAIL kill
Cc1ccc(S(=O)(=O)NC2=C(N3CCN(Cc4ccccc4)CC3)C(=O)c3ccccc3C2=O)cc1	10	-2	5	-6	39*	24
O=C(NCCc1ccccc1)C(c1cccs1)N(C(=O)CCl)c1ccc(Cl)cc1 (stereo not given)	96*	-8	18	-3	3	9
C=CCN(c1ccc(F)cc1)S(=O)(=O)c1cc(C(=O)NC2CC2)ccc1Cl	5	x	x	x	20	x
Cc1ccc(N2C(=O)[C@@H]3[C@H](C2=O)C2c4ccccc4C=CN2[C@@H]3C(=O)c2ccco2)c(C)c1 (stereo not given in full)	-11	51*	43	42	-123	13
Nc1c(Cl)ncnc1N/N=C/c1ccc(O)cc1	40	96*	96*	95*	-137	8
CCCC(C(=O)Nc1cc(S(=O)(=O)N2CCOCC2)ccc1OC)c1ccccc1 (stereo not given)	-4	-12	2	3	-2	x
CN(c1ccccc1)S(=O)(=O)c1ccc(NC(=O)c2nc(S(C)(=O)=O)ncc2Cl)cc1	93*	5	-7	4	10	x
CCN(CC)S(=O)(=O)c1ccc(N=Nc2cc(C)cc(Br)c2O)cc1	1	-10	-6	-2	34	x
CCOC(=O)c1nnn(CC(=O)N2N=C(c3ccccc3)CC2c2ccccc2)c1C(=O)OCC (stereo not given)	9	-18	-10	-8	7	28
O=C1/C(=N\S(=O)(=O)c2cccs2)C([n+]2ccccc2)=C([O-])c2ccccc21	43	41	69*	39	105*	22
O=C(Nc1ccccn1)c1ccc(C(=O)Nc2ccccn2)cc1	16	4	13	-10	8	x
C/C(CC(=O)Nc1ccccn1)=N\NC(=O)C(=O)Nc1cccc(C)c1	8	0	8	-5	7	11
CCOc1cc(-c2nc(-c3ccccc3OC)no2)cc(OCC)c1OCC	17	-12	-12	-10	6	15
CCS(=O)(=O)c1ncc(Cl)c(C(=O)Nc2ccccc2OC)n1	89*	16	-8	-6	18	x
CNC(=O)c1cc2c(ccc3ccccc32)o1	1	4	-5	-2	-162	41
CCCS(=O)(=O)N1CCCC(C(=O)Oc2ccc(OC)cc2)C1 (stereo not given)	-13	4	5	11	11	x
CCc1ccc(S(=O)(=O)/N=C2\C=C(Nc3cccc(C(=O)O)c3)C(=O)c3ccccc32)cc1	17	47	92*	95*	70*	x
COc1ccc(CNC(=O)CN(Cc2ccccc2)C(=O)CCC(=O)Nc2nccs2)cc1	-12	-17	3	-20	7	x
O=C(NC1CCOCC1)C1CCC(=O)N(CCc2ccc(Cl)cc2)C1 (stereo not given)	3	-13	-2	-13	2	x
Brc1ccc(-c2nnc(-c3ccco3)o2)cc1	21	60*	81*	66*	-208	12
COc1ccc(C(=O)NCc2cn3cccc(C)c3n2)cc1OC	60*	1	2	4	12	33
